Results from PubChem BioAssay (NCI).
About 79,000 compounds went through this panel and 15% of them were active in at least one assay; those are over-represented in the sample as a whole. Activity calls are given as the source filed them. No stated cut-off is given here; in the data, active means growth inhibition above about 70%; inactive means the rest.

Experiments:
[1] = NCI Yeast Anticancer Drug Screen. Data for the rad52 strain (AID 147);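 further: 0% = growth of vehicle-treated control cultures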; conditions: S. cerevisiae rad52 mutant growth inhibition, active compounds read high
How it was run: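 Here a repair-compromised yeast strain receives each compound; its growth is then quantified and normalised to vehicle-only controls.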

[2] = NCI Yeast Anticancer Drug Screen. Data for the wt1 strain (AID 149);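 further: 0% = growth of vehicle-treated wt1 cultures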; conditions: S. cerevisiae wt1 strain (SPY 50644) growth inhibition, active compounds read high
How it was run: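 Readout: yeast growth inhibition, normalised to vehicle controls, in the wt1 strain exposed to test compounds.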

[3] = NCI Yeast Anticancer Drug Screen. Data for the rad50EPP+ strain (AID 151);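 further: 0% = growth of vehicle-treated control cultures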; conditions: S. cerevisiae rad50 mutant strain, active compounds read high
How it was run: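 Read-out is yeast growth inhibition relative to vehicle; cells used were the rad50EPP+ strain.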

[4] = NCI Yeast Anticancer Drug Screen. Data for the mgt1 strain (AID 153); conditions: S. cerevisiae mgt1 mutant growth inhibition, active compounds read high
How it was run: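 Measured: inhibition of mgt1 yeast growth by compound, normalized to vehicle-treated cultures.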

[5] = NCI Yeast Anticancer Drug Screen. Data for the rad50 strain (AID 155);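 further: 0% = growth of vehicle-only cultures of the same strain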; conditions: S. cerevisiae rad50 strain growth inhibition, active compounds read high
How it was run: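 Compounds were tested on a yeast strain with an engineered DNA damage repair alteration; the reported value is growth inhibition normalised to vehicle treatment.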

[6] = NCI Yeast Anticancer Drug Screen. Data for the mec2-1 strain (AID 157); conditions: S. cerevisiae mec2-1 strain, active compounds read high
How it was run: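 Using mec2-1 yeast: add compound, measure growth, express inhibition versus vehicle-treated cultures.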

[7] = NCI Yeast Anticancer Drug Screen. Data for the sgs1 mgt1 strain (AID 161);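 further: 0% = growth of cultures given vehicle only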; conditions: S. cerevisiae sgs1 mgt1 strain, active compounds read high
How it was run: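 Yeast cells carrying a defined DNA-repair defect were exposed to test compounds. Growth inhibition was measured relative to vehicle-treated controls.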

[8] = NCI Yeast Anticancer Drug Screen. Data for the CLN2oe strain (AID 163);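 further: 0% = growth of vehicle-only control cultures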; conditions: S. cerevisiae CLN2oe strain, active compounds read high
How it was run: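 Whole-cell yeast growth assay. A strain engineered for altered cell-cycle control received compound, and inhibition relative to vehicle-treated cultures was recorded.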

[9] = NCI Yeast Anticancer Drug Screen. Data for the cln2 rad14 strain (AID 165);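 further: 0% = growth equal to vehicle treated cultures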; conditions: S. cerevisiae cln2 rad14 strain, active compounds read high
How it was run: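 Yeast strain cln2 rad14, bearing defects in cell cycle control and DNA repair, serves as the test system; values reflect growth inhibition compared with vehicle.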

[10] = NCI Yeast Anticancer Drug Screen. Data for the bub3 strain (AID 167); conditions: S. cerevisiae bub3 mutant strain, active compounds read high
How it was run: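 Growth of a checkpoint-deficient yeast mutant is measured after compound exposure. Values represent inhibition relative to vehicle.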

[11] = NCI Yeast Anticancer Drug Screen. Data for the wt2 strain (AID 169);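 further: 0% = growth of vehicle-treated yeast cultures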; conditions: S. cerevisiae wt2 strain growth inhibition, active compounds read high
How it was run: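 Treated yeast vs. vehicle-treated yeast: growth inhibition determined.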

[12] = NCI Yeast Anticancer Drug Screen. Data for the mlh1 strain (AID 171);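 further: 0% = growth of vehicle-treated control cultures of the same strain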; conditions: S. cerevisiae mlh1 strain growth inhibition, active compounds read high
How it was run: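 A yeast strain with a defined genetic lesion serves as the test organism. Cultures receive compound or vehicle, and growth is measured.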

[13] = NCI Yeast Anticancer Drug Screen. Data for the sgs1 strain (AID 173);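 further: 0% = growth of vehicle-only control cultures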; conditions: S. cerevisiae sgs1 mutant, active compounds read high
How it was run: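 A genetically defined yeast mutant is incubated with the test compound, and its growth is compared to that of the same strain given vehicle.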

[14] = NCI Yeast Anticancer Drug Screen. Data for the mlh1 rad18 strain (AID 175); conditions: S. cerevisiae mlh1 rad18 strain growth inhibition, active compounds read high
How it was run: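 Steps: expose repair-defective yeast to compound; measure growth; express inhibition against vehicle-treated controls.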

[15] = NCI Yeast Anticancer Drug Screen. Data for the rad18 strain (AID 177); conditions: S. cerevisiae rad18 mutant growth inhibition, active compounds read high
How it was run: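 Measured value is growth inhibition of a yeast strain bearing a DNA repair alteration, referenced to vehicle-treated cells.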

[16] = at 5.0 µM (retest, dose inferred, filed as 0.5)
[17] = at 50.0 µM (retest, dose inferred, filed as 5.0)

Measured: growth inhibition

COc1cc(C2c3cc4c(cc3OC(Nc3ccccc3)C2C)OCO4)cc(OC)c1O (stereo not drawn)
active: [1]; at 100.0 µM 86% | [5]; at 50.0 µM 77% | [5]; at 100.0 µM 86% | [6]; [17] 78% | [14]; [17] 99% | [14]; at 50.0 µM 92.5% | [15]; at 100.0 µM 92%
inactive: [1]; at 1.2 µM 1% | [1]; at 3.7 µM 2% | [1]; at 11.0 µM 0% | [1]; at 33.0 µM 2% | [2]; at 1.2 µM 1% | [2]; at 3.7 µM -1% | [2]; at 11.0 µM 2% | [2]; at 33.0 µM 0% | [2]; at 100.0 µM 30% | [3]; at 1.2 µM -1% | [3]; at 3.7 µM -3% | [3]; at 11.0 µM 1% | [3]; at 33.0 µM 1% | [3]; at 100.0 µM 0% | [4]; at 1.2 µM -1% | [4]; at 3.7 µM -3% | [4]; at 11.0 µM -3% | [4]; at 33.0 µM 15% | [4]; at 100.0 µM 38% | [5]; at 1.2 µM 2% | [5]; at 3.7 µM 2% | [5]; [16] -3% | [5]; at 11.0 µM 2% | [5]; at 33.0 µM 2% | [5]; [17] 64% | [6]; at 1.2 µM 0% | [6]; at 3.7 µM 1% | [6]; [16] -5% | [6]; at 11.0 µM 1% | [6]; at 33.0 µM 1% | [6]; at 50.0 µM 36.1% | [6]; at 100.0 µM 67% | [7]; [16] -3% | [7]; [17] 6% | [7]; at 50.0 µM 58.7% | [8]; at 1.2 µM 1% | [8]; at 3.7 µM 0% | [8]; at 11.0 µM 1% | [8]; at 33.0 µM 0% | [8]; at 100.0 µM 39% | [9]; [16] 3% | [9]; [17] 52% | [9]; at 50.0 µM 6.9% | [10]; at 1.2 µM -1% | [10]; at 3.7 µM -5% | [10]; [16] 11% | [10]; at 11.0 µM -1% | [10]; at 33.0 µM 0% | [10]; [17] 51% | [10]; at 50.0 µM 43.8% | [10]; at 100.0 µM 41% | [11]; at 1.2 µM -1% | [11]; at 3.7 µM -2% | [11]; at 11.0 µM -1% | [11]; at 33.0 µM 0% | [11]; at 100.0 µM 68% | [12]; at 1.2 µM -3% | [12]; at 3.7 µM -1% | [12]; at 11.0 µM 0% | [12]; at 33.0 µM -3% | [12]; at 100.0 µM 61% | [13]; at 1.2 µM -1% | [13]; at 3.7 µM 0% | [13]; at 11.0 µM 0% | [13]; at 33.0 µM 2% | [13]; at 100.0 µM 65% | [14]; [16] -1% | [15]; at 1.2 µM 0% | [15]; at 3.7 µM -1% | [15]; at 11.0 µM -7% | [15]; at 33.0 µM 1%
